In PubChem BioAssay AID1159580 (chemical genetic matrix, 2015):
Hit rate of the full screen: of about 5,500 compounds, about 2,000 (36%) were called active. Inconclusive results (about 18%) are left out. Rule as the data show it: active = normalized growth mostly below about 0.91 (no sharp cut-off); inconclusive = no clear call, values can overlap the other calls; inactive = mostly above about 0.92. Some of the results follow.

Assay: chemical genetic growth profiling, strain panel (AID 1159580);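 also: tested at 20 µM; growth read once vehicle control cultures reached saturation at 30 °C; 1 = growth at the plate median or of vehicle wells; lower values mean less growth of the strain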
Settings: S. cerevisiae deletion strains, growth OD

Measured: normalized growth

CNC(=O)Oc1cccc2c1OC(C)(C)O2
inactive: locus YAL013W, strain DEP1, active compounds read low 1.01 | locus YAL021C, strain ccr4, active compounds read low 0.991 | locus YAL026C, strain drs2, active compounds read low 1 | locus YAL030W, strain snc1, active compounds read low 1.01 | locus YBL061C, strain skt5, active compounds read low 1 | locus YBR009C, strain hhf1, active compounds read low 1 | locus YBR021W, strain FUR4, active compounds read low 1.03 | locus YBR023C, strain chs3, active compounds read low 1 | locus YBR171W, strain sec66, active compounds read low 1.01 | locus YBR229C, strain ROT2, active compounds read low 1.02 | locus YBR231C, strain swc5, active compounds read low 1 | locus YBR279W, strain paf1, active compounds read low 0.994 | locus YCL011C, strain gbp2, active compounds read low 1 | locus YCL016C, strain dcc1, active compounds read low 1 | locus YCL029C, strain bik1, active compounds read low 0.999 | locus YCL061C, strain MRC1, active compounds read low 0.998 | locus YCL069W, strain vba3, active compounds read low 0.998 | locus YCR088W, strain abp1, active compounds read low 1 | locus YDL005C, strain med2, active compounds read low 0.996 | locus YDL035C, strain GPR1, active compounds read low 1.02 | locus YDL040C, strain nat1, active compounds read low 1 | locus YDL074C, strain BRE1, active compounds read low 1.07 | locus YDL101C, strain DUN1, active compounds read low 1.03 | locus YDL134C, strain PPH21, active compounds read low 1.02 | locus YDL185W, strain tfp1, active compounds read low 0.995 | locus YDL192W, strain arf1, active compounds read low 0.993 | locus YDR001C, strain nth1, active compounds read low 1 | locus YDR069C, strain doa4, active compounds read low 1 | locus YDR101C, strain arx1, active compounds read low 0.989 | locus YDR137W, strain rgp1, active compounds read low 1.05 | locus YDR150W, strain NUM1, active compounds read low 1.02 | locus YDR159W, strain sac3, active compounds read low 0.988 | locus YDR162C, strain NBP2, active compounds read low 1.02 | locus YDR195W, strain ref2 0.967 | locus YDR297W, strain sur2, active compounds read low 0.997 | locus YDR318W, strain mcm21, active compounds read low 0.996 | locus YDR334W, strain swr1, active compounds read low 1.01 | locus YDR335W, strain msn5, active compounds read low 0.995 | locus YDR388W, active compounds read low 0.996 | locus YDR392W, strain spt3, active compounds read low 0.814 | locus YDR502C, strain sam2, active compounds read low 0.997 | locus YEL003W, strain gim4, active compounds read low 0.999 | locus YEL037C, strain rad23, active compounds read low 0.998 | locus YEL061C, strain CIN8 (second series), active compounds read low 1.01 | locus YEL061C, strain CIN8, active compounds read low 1.01 | locus YER015W, strain faa2, active compounds read low 1 | locus YER016W, strain bim1, active compounds read low 0.998 | locus YER110C, active compounds read low 1 | locus YER111C, strain swi4, active compounds read low 0.992 | locus YER155C, strain BEM2 (second series), active compounds read low 0.998 | locus YER155C, strain BEM2, active compounds read low 1.02 | locus YER167W, strain BCK2, active compounds read low 1.01 | locus YFR010W, strain ubp6, active compounds read low 0.987 | locus YGL078C, strain dbp3, active compounds read low 0.99 | locus YGL086W, strain mad1, active compounds read low 0.996 | locus YGL167C, strain pmr1, active compounds read low 1 | locus YGL173C, strain kem1, active compounds read low 1 | locus YGL227W, strain vid30, active compounds read low 0.999 | locus YGL240W, strain doc1, active compounds read low 0.986 | locus YGL248W, strain PDE1, active compounds read low 1.01 | locus YGL253W, strain hxk2, active compounds read low 1 | locus YGR078C, strain PAC10, active compounds read low 1.02 | locus YGR135W, strain pre9, active compounds read low 0.999 | locus YGR229C, strain SMI1, active compounds read low 1.03 | locus YGR252W, strain gcn5, active compounds read low 0.941 | locus YHR013C, strain ard1, active compounds read low 0.946 | locus YHR027C, strain rpn1, active compounds read low 1.01 | locus YHR030C, strain SLT2, active compounds read low 1.02 | locus YHR079C, strain IRE1 (second series), active compounds read low 0.99 | locus YHR094C, strain hxt1, active compounds read low 0.995 | locus YHR129C, strain ARP1, active compounds read low 1.02 | locus YHR142W, strain chs7, active compounds read low 1 | locus YHR200W, strain rpn10, active compounds read low 0.995 | locus YIL066C, strain RNR3, active compounds read low 1.02 | locus YIL073C, strain SPO22, active compounds read low 0.954 | locus YIL125W, strain kgd1, active compounds read low 1 | locus YIR030C, strain dcg1, active compounds read low 0.995 | locus YJL092W, strain hpr5, active compounds read low 1 | locus YJL095W, strain BCK1 (second series), active compounds read low 0.997 | locus YJL095W, strain BCK1, active compounds read low 1.04 | locus YJL115W, strain asf1, active compounds read low 0.997 | locus YJL129C, strain trk1, active compounds read low 1.02 | locus YJL134W, strain LCB3, active compounds read low 1.02 | locus YJL154C, strain vps35, active compounds read low 1 | locus YJL164C, strain tpk1, active compounds read low 0.991 | locus YJL166W, strain qcr8, active compounds read low 0.992 | locus YJL168C, strain set2, active compounds read low 0.991 | locus YJL187C, strain SWE1 (second series), active compounds read low 1.01 | locus YJL187C, strain SWE1, active compounds read low 1.01
